Sampled rows, rich in hits. Any-hit rate of the full collection: about 3.6%.
MITF act – activators of MITF-driven TRPM1 promoter activity in SK-MEL-5 cells; SK-MEL-5 TRPM1-promoter luciferase, 24 h; % of positive control, neutral wells = 0; activation, % at 12.5 µM; hit rate 0.75% among 300,000; AID 588334;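 active = mean activation of at least 80% with every replicate also reaching 80%; inconclusive = mean reaches 80% but some replicate falls short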;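 also: 0% = neutral control wells and 100% = parthenolide positive control wells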
PHOSPHO1 block – PHOSPHO1 (human) inhibition; AID 1565; inhibition, % at 13.3 µM; recombinant PHOSPHO1, absorbance phosphatase assay; Q8TCT1; hit rate 1.1% among 290,000; in the data active = inhibition above about 60%
Target sequence (Q8TCT1 whole entry, looked up): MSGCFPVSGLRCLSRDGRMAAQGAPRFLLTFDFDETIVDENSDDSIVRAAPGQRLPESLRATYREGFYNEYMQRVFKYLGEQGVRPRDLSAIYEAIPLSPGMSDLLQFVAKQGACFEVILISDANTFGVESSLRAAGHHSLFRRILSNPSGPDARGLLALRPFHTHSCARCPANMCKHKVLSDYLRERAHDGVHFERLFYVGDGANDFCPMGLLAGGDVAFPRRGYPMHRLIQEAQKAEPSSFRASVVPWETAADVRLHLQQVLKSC
Wnt bcat act – Wnt/beta-catenin pathway activation | Wnt/beta-catenin reporter cell assay, activator, plate reader | activation, % at 9.35 µM | hit rate 1.2% among 300,000 | AID 743398; in the data active = activation above about 30%, passing the limit was not always enough; inconclusive = no clear call, values can overlap the other calls;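 also: 0% = neutral control wells and 100% = positive control wells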
esBAF inh – blocks esBAF chromatin remodeling in mouse ES cells; Bmi1-luciferase knock-in reporter, 24 h; 100% = twice the neutral-well signal; reporter increase, % at 12.5 µM; hit rate 2% among 350,000; AID 602393; in the data active = activation above about 40%; inconclusive = no clear call, values can overlap the other calls;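 also: 0% = median of the plate's neutral control wells and 100% = double that signal; a rise in the Bmi1 reporter signal indicates esBAF inhibition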
APOBEC3A inh – inhibitors of human APOBEC3A DNA deaminase | hit rate 0.41% among 330,000 | AID 493011 | recombinant A3A, FAM/TAMRA ssDNA deamination fluorescence | inhibition, % at 20 µM;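 active = at least 40% inhibition at 20 µM here, with at most 30% in a related deaminase screen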;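 also: plate controls were A3A with DMSO for no effect and wells lacking A3A enzyme for full effect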
APOBEC3G inh – APOBEC3G (human) deaminase inhibition; Q9HC16; hit rate 0.28% among 330,000; recombinant A3G, ssDNA deamination FAM/TAMRA fluorescence; inhibition, % at 20 µM;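 active = inhibition of at least 40% at 20 µM, with no more than 30% in the related APOBEC3A deaminase screen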;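 also: plate controls were DMSO wells with A3G for no effect and wells lacking A3G enzyme for full effect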
Target sequence (Q9HC16 whole entry, looked up): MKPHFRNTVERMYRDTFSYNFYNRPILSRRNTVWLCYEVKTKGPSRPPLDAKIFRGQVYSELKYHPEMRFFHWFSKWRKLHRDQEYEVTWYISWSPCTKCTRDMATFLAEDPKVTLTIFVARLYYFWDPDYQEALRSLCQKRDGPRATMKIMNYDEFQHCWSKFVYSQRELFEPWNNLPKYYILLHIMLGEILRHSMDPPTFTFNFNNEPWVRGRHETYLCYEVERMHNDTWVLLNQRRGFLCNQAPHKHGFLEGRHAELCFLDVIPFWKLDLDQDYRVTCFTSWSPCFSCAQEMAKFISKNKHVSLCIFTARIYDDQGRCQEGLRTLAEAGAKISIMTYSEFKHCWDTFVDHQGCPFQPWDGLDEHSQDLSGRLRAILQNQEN
Starred values were filed as active, the others as inactive; ? = inconclusive; / = not tested or not shown.

SMILES	MITF act	PHOSPHO1 block	Wnt bcat act	esBAF inh	APOBEC3A inh	APOBEC3G inh
CN(C)C(=O)C[C@H]1C=C[C@@H](NC(=O)Nc2cccc(F)c2)[C@H](CO)O1	/	/	/	-4	/	/
Cc1ccc(-c2ccc3c(c2)O[C@@H](CN(C)C(=O)Nc2ccc(F)cc2)[C@@H](C)CN([C@@H](C)CO)S3(=O)=O)cc1	/	/	/	0	/	/
Nc1c2c(=O)oc(-c3ccccc3)cc2nn1-c1ccccc1	/	8	/	70*	-5	-4
CCOC(=O)c1[nH]c2ccc(Br)cc2c1NC(=O)CCN1CCC(C)CC1	-14	15	4	14	3	-2
S=C(NCCc1ccccc1)Nc1ccc(Nc2ccccc2)cc1	2	14	-1	14	-4	-4
COc1ccc(-c2csc(Nc3ncccc3C)n2)cc1OC	79	-45	3	87*	2	-4
CCC(=O)N(C)C[C@H]1Oc2ncc(C#C[C@@H](C)O)cc2C(=O)N([C@H](C)CO)C[C@@H]1C	/	/	/	-3	/	/
CC(C)NC(=O)N(C)C[C@@H]1OCCCC[C@@H](C)Oc2ccc(NS(=O)(=O)c3ccc(Cl)cc3)cc2C(=O)N([C@H](C)CO)C[C@H]1C	/	/	/	0	/	/
O=C(Nc1ccc(F)cc1)N1CCc2ccccc2C1	42	35	57*	/	0	-2
Brc1ccccc1-c1nc2c3ccccc3ncn2n1	48	/	39*	49*	2	1
O=C(C[C@H]1C[C@H]2c3cc(NS(=O)(=O)c4ccc(F)cc4)ccc3O[C@H]2[C@H](CO)O1)NCc1cccc(F)c1	/	/	/	14	/	/
Cc1cc(C)nc(NC(=S)Nc2cccc(F)c2)c1	25	-8	14	10	1	4
COc1cc(NC(=O)c2cc(S(=O)(=O)N3CCc4ccccc43)cn2C)cc(OC)c1OC	-3	65*	3	6	-3	-3
O=c1c(-c2ccc(O)cc2)coc2cc(O)cc(O)c12	100*	-1	44*	57*	-1	3
CNC[C@@H]1OCCCC[C@H](C)Oc2ccc(NC(=O)Nc3ccc4c(c3)OCO4)cc2C(=O)N([C@@H](C)CO)C[C@H]1C	/	/	/	-1	/	/
CCN1C(=O)c2ccccc2Sc2ccc(C(=O)O)cc21	8	31	-2	-7	-4	-4
O=C(CCCc1ccccc1)c1ccccc1	92*	15	31*	23	1	-5
COc1ccc(-c2cc(C(=O)N3CCCC3)no2)cc1OC	36	2	20	67*	1	2
Cc1ccc(-c2nc3ccccc3nc2-c2ccccc2)cc1	4	24	1	-5	0	2
C[C@@H]1CCCCO[C@H](CN(C)C(=O)CCC(F)(F)F)[C@H](C)CN([C@@H](C)CO)C(=O)c2cc(NS(=O)(=O)c3ccc(F)cc3)ccc2O1	/	/	/	5	/	/
COC(=O)C(Cc1c[nH]c2ccccc12)NC(=O)c1ccccc1Br (stereo not given)	/	3	16	53*	-1	-1
O=C(COC(=O)c1ccccc1NC(=O)c1ccco1)NCCC1=CCCCC1	29	-3	/	63*	7	1
CC(=O)Nc1ccc(-c2cc3ccccc3o2)cc1	/	14	56*	27	-2	-6
Cn1c(CNc2ccccc2)nc2ccccc21	-7	26	/	66*	-5	-1
COc1ccc(Cn2nnnc2C(CC(C)C)N2CCC(C(N)=O)CC2)cc1 (stereo not given)	-6	66*	-3	/	-2	-3
SMILES	MITF act	PHOSPHO1 block	Wnt bcat act	esBAF inh	APOBEC3A inh	APOBEC3G inh
O=C(CSc1nnc(-c2ccco2)o1)NC1CCCCC1	/	3	-5	2	-1	-1
CCCCc1n[nH]c2c1/C(=N/O)CC(c1ccccc1)C2 (stereo not given)	23	50	7	36	-1	-2
O=C(COc1ccccc1)n1nc(-c2ccc(Cl)cc2)nc1NCc1ccco1	/	-3	/	66*	-5	-5
C[C@H](O)C#Cc1ccc2c(c1)O[C@@H](CN(C)C(=O)C1CCC1)[C@H](C)CN([C@H](C)CO)S2(=O)=O	/	/	/	-2	/	/
CN(C)C(=O)C[C@@H]1C[C@@H]2c3cc(NC(=O)c4cccnc4)ccc3O[C@@H]2[C@@H](CO)O1	/	/	/	1	/	/
N#Cc1ccccc1NC(=O)c1ccc2c(Cl)c3c(nc2c1)CCCC3	61	-23	/	80*	0	-5
CCCCNC(=O)CCC(=O)Nc1ccc2nc(N3CCOCC3)cc(C)c2c1	/	6	14	43*	1	-4
C=CCn1c(N)c(C(=O)Nc2ccc(C)cc2)sc1=S	71	17	/	51*	-1	-1
O=C(N/N=C/c1ccc2c(c1)OCO2)c1cccs1	27	-15	-4	33	0	-4
COc1ccc(C#Cc2c(-c3ccccc3)n(C)c3ccccc23)cc1	-18	/	-4	1	2	6
O=C(C[C@H]1CC[C@H]2[C@@H](COC[C@H](O)CN2Cc2ccncc2)O1)NCc1ccncc1	/	/	/	0	/	/
CCOc1ccc(N2C(=O)CC(Sc3ncccn3)C2=O)cc1 (stereo not given)	/	6	-5	-2	-2	-2
O=C(Nc1ccc2c(c1)N(S(=O)(=O)c1cccs1)CCC2)c1c(F)cccc1F	-5	/	2	-2	-1	-6
COC(=O)Nc1sc2c(c1C(N)=O)CCC(C)C2 (stereo not given)	6	-11	1	/	-6	29
C[C@@H](NC(=O)C[C@H]1CC[C@H]2[C@@H](COC[C@H](O)CN2C)O1)c1ccccc1	/	/	/	7	/	/
c1ccc(-c2noc(COc3ccc4c(c3)OCO4)n2)cc1	97*	-4	/	63*	-3	-3
Cc1cc(C)cc(OCC(=O)N2N=C(c3cccnc3)CC2(O)C(F)(F)F)c1 (stereo not given)	-2	-5	/	/	-2	-4
C[C@H](CO)N1C[C@H](C)[C@@H](CN(C)C(=O)c2ccccc2F)Oc2cc(C#CCN(C)C)ccc2S1(=O)=O	/	/	/	-2	/	/
O=c1[nH]c(-c2ccc(O)cc2)nc2scc(-c3cccs3)c12	114*	42	-3	61*	2	-4
COc1ccc(NC(=O)N[C@H]2CC[C@@H](CCNC(=O)c3ccccc3F)O[C@@H]2CO)cc1	/	/	/	-3	/	/
O=C1c2ccccc2NC(c2ccc(-c3ccc(C(F)(F)F)cc3)o2)N1O (stereo not given)	-26	/	5	-1	4	7
O=[N+]([O-])c1ccccc1N/N=C/c1c[nH]c2ccccc12	15	24	/	43*	3	-2
CCCN1C(=O)c2ccc(C(=O)Nc3ccc4c(c3)OCO4)cc2C1=O	66	18	9	63*	5	-2
O=C(OCc1nc2ccccc2s1)C1CCN(S(=O)(=O)c2cccs2)CC1	24	-25	44*	56*	2	-6
